# Laboratory results as given in PubChem BioAssay.
# “And” between values parts separate entries of the source, which are not always exact repeats. Equal entries are not always repeated. The source made the active and inactive calls. The rule behind the calls is not given here.
# Assay: growth inhibition, MDA-MB-436, cell-based, BGB or cisplatin combos, synergistic combos for chromothripsis tumors (AID 1671458);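 note: cells exposed for 96 hours; 0% = vehicle DMSO and 100% = killing by high DMSO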
# Details: MDA-MB-436 breast carcinoma growth inhibition, drug combinations; at 0.5 µM; stronger effect = higher value
row,Structure (SMILES),inhibition
1,COc1cc([C@@H]2c3cc4c(cc3[C@@H](O[C@@H]3O[C@@H]5CO[C@@H](c6cccs6)O[C@H]5[C@H](O)[C@H]3O)[C@H]3COC(=O)[C@H]23)OCO4)cc(OC)c1O,49.3% (inactive) and 53.1% (inactive)
2,COc1cc(NS(C)(=O)=O)ccc1Nc1c2ccccc2nc2ccccc12,43.4% (inactive) and 40.4% (inactive)
3,N=c1ccn2c(n1)O[C@H]1[C@H](O)[C@@H](CO)O[C@H]12,14% (inactive)

# Same assay, conditions: MDA-MB-436 breast carcinoma growth inhibition, drug combinations; measured here: BGB combination; at 0.5 µM; stronger effect = higher value
row,Structure (SMILES),inhibition
1,COc1cc([C@@H]2c3cc4c(cc3[C@@H](O[C@@H]3O[C@@H]5CO[C@@H](c6cccs6)O[C@H]5[C@H](O)[C@H]3O)[C@H]3COC(=O)[C@H]23)OCO4)cc(OC)c1O,36% and 34.4%
2,COc1cc(NS(C)(=O)=O)ccc1Nc1c2ccccc2nc2ccccc12,27.5% and 21.1%
3,N=c1ccn2c(n1)O[C@H]1[C@H](O)[C@@H](CO)O[C@H]12,5.47%

# Same assay, conditions: MDA-MB-436 breast carcinoma growth inhibition, drug combinations; measured here: BGB combination; at 5 µM; stronger effect = higher value
row,Structure (SMILES),inhibition
1,COc1cc([C@@H]2c3cc4c(cc3[C@@H](O[C@@H]3O[C@@H]5CO[C@@H](c6cccs6)O[C@H]5[C@H](O)[C@H]3O)[C@H]3COC(=O)[C@H]23)OCO4)cc(OC)c1O,73.1% and 71.2%
2,COc1cc(NS(C)(=O)=O)ccc1Nc1c2ccccc2nc2ccccc12,55% and 42.6%
3,N=c1ccn2c(n1)O[C@H]1[C@H](O)[C@@H](CO)O[C@H]12,33.7%

# Same assay, conditions: MDA-MB-436 breast carcinoma growth inhibition, drug combinations; measured here: cisplatin combination; at 0.5 µM; stronger effect = higher value
row,Structure (SMILES),inhibition
1,COc1cc([C@@H]2c3cc4c(cc3[C@@H](O[C@@H]3O[C@@H]5CO[C@@H](c6cccs6)O[C@H]5[C@H](O)[C@H]3O)[C@H]3COC(=O)[C@H]23)OCO4)cc(OC)c1O,49.6% and 58.2%
2,COc1cc(NS(C)(=O)=O)ccc1Nc1c2ccccc2nc2ccccc12,41.4% and 47.1%
3,N=c1ccn2c(n1)O[C@H]1[C@H](O)[C@@H](CO)O[C@H]12,0.616%

# Same assay, conditions: MDA-MB-436 breast carcinoma growth inhibition, drug combinations; measured here: cisplatin combination; at 5 µM; stronger effect = higher value
row,Structure (SMILES),inhibition
1,COc1cc([C@@H]2c3cc4c(cc3[C@@H](O[C@@H]3O[C@@H]5CO[C@@H](c6cccs6)O[C@H]5[C@H](O)[C@H]3O)[C@H]3COC(=O)[C@H]23)OCO4)cc(OC)c1O,83.3% and 88.6%
2,COc1cc(NS(C)(=O)=O)ccc1Nc1c2ccccc2nc2ccccc12,67.1% and 66.9%
3,N=c1ccn2c(n1)O[C@H]1[C@H](O)[C@@H](CO)O[C@H]12,57.3%

# Assay: UWB1.289_BRCA1 ovarian cancer growth, cell-based, BGB or cisplatin combinations (AID 1671459)
# Details: UWB1.289 BRCA1 ovarian carcinoma, drug combinations, BGB combination, concentration series, at 5 µM, stronger effect = higher value
row,Structure (SMILES),inhibition
1,COc1cc([C@@H]2c3cc4c(cc3[C@@H](O[C@@H]3O[C@@H]5CO[C@@H](c6cccs6)O[C@H]5[C@H](O)[C@H]3O)[C@H]3COC(=O)[C@H]23)OCO4)cc(OC)c1O,94.5% and 109%
2,COc1cc(NS(C)(=O)=O)ccc1Nc1c2ccccc2nc2ccccc12,79.6% and 77.5%
3,N=c1ccn2c(n1)O[C@H]1[C@H](O)[C@@H](CO)O[C@H]12,22.3%
